The nature of experiment [1]: AP1 Signaling Pathway (AID 357; active = well fitted curve in either direction with a large enough effect, not every such curve was filed as active;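 note: ME-180 reporter cells stimulated with EGF at its EC50 level; % is set by controls: 0 for no effect and ±100 for the full control effect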). The conditions noted are these: ME-180 AP-1-bla reporter, EGF-induced, beta-lactamase ratio, 5 h; at 7.69 µM (top of the series) unless noted. The gist of the method: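 A ratiometric CCF4 readout (405 nm excitation; 460 and 530 nm emission) quantified AP-1-driven beta-lactamase in ME-180 cells after 5 h with compound and EC50 EGF; AC50 values were derived for activators and inhibitors.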

In experiment [2] the target is Cytochrome P450 1A2 (Homo sapiens) (UniProt P05177). The experiment can be described thus: p450-cyp1a2 (AID 410; calls by dose curve;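 note: -100% = full effect of reference inhibitor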). The method in brief: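 Luminescent readout of luciferin formed from Luciferin-ME by human CYP1A2; data normalized against complete inhibition by 57 uM furafylline. Enzyme 20nM, substrate 100uM at Km, 100mM KPO4 buffer, 60 min reaction at room temperature.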

Experiment [3] is described as follows: NFAT Signaling Pathway (AID 444; active = well fitted curve in either direction with a large enough effect, not every such curve was filed as active;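 note: carbachol stimulus at about its EC50 of 1 µM final; % is set by controls: 0 for no effect and ±100 for the full control effect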). The conditions noted are these: Jurkat NFAT-bla M1, carbachol, beta-lactamase ratio, 5 h; at 7.69 µM (top of the series) unless noted. The method in brief:
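Read-out: CCF4 FRET ratio (460 nm/530 nm) after 1 h RT dye loading, used for %activity and AC50 from titration series. Cells: Jurkat NFAT-β-lactamase/M1 line, treated with compound plus 1 uM carbachol for 5 h, 37 °C.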

Experiment [4] can be described thus: Stat Signaling Pathway (AID 446; active = well fitted curve in either direction with a large enough effect, not every such curve was filed as active;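 note: ME-180 cervical cancer cells given 40 pM IL-6 alongside compound; SIE-controlled beta-lactamase reporter measured as 460/530 nm FRET emission ratio; % is set by controls: 0 for no effect and ±100 for the full control effect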). The conditions noted are these: ME-180 (cervical carcinoma) SIE beta-lactamase reporter, IL-6 stimulated, 5 h; at 7.69 µM (top of the series) unless noted. The gist of the method:
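ME-180 SIE-bla cells; overnight plating; cpd + IL-6 40 pM, 5 h, 37 C; LiveBLAzer 2.5 h RT; 460/530 nm emission ratio. Normalized to 300 pM IL-6 and 125 nM JAK inhibitor controls.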

In experiment [5] the target is Glucocorticoid receptor (Homo sapiens) (UniProt P04150). The experiment can be described thus: GR-GFP Redistribution (AID 450;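 active = compounds whose dose series gives a full or clear partial fitted curve of increased nuclear translocation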; note: potency is the fitted concentration of half-maximal effect). The conditions noted are these: U2OS GR-GFP nuclear translocation, laser cytometry, 2 h.
Experiment [6] shares this target. Put plainly: GR-EFC Redistribution (AID 451; calls by dose curve; note: potency is the fitted concentration of half-maximal effect). The conditions noted are these: CHO-K1 GR-EFC translocation, beta-gal luminescence, 2 h. The gist of the method: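 Translocation of GR-ED fusion to nuclear EA restores b-gal, read by luminescence after 1 h room-temperature detection. Engineered CHO-K1 biosensor cells, 1,000/well, exposed 2 h at 37 C to titrations up to 46 uM final.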

The target of experiment [7] is Mitogen-activated protein kinase 10 (Mus musculus) (UniProt Q61831). The experiment can be described thus: JNK3 AlphaScreen Assay (AID 530; active = well fitted curve in either direction with a large enough effect, not every such curve was filed as active;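 note: kinase came from lysate of stimulated human HepG2 cells; signal reports phosphorylation of biotinylated GST-cJun 1-79 at Ser73 with 10 µM ATP; % is set by controls: 0 for no effect and ±100 for the full control effect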). The gist of the method:
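Compound titrations were preincubated 15 minutes at room temperature with substrate, antibody and pre-activated JNK3-containing HepG2 lysate. Reactions were started with 10 uM ATP and stopped with EDTA-containing bead buffer for AlphaScreen detection.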

The target in experiment [8] is 3',5'-cyclic-AMP phosphodiesterase 4B (Homo sapiens) (UniProt Q07343). The experiment can be described thus: qHTS Assay for Inhibitors of PDE-IV (AID 607; active = well fitted activation curve with a large enough effect in the main read-out, with a control signal flat, not every such curve was filed as active; note: % of control where 0% means no effect). The method in brief:
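ACTOne HEK293 cells carry a modified cAMP-gated CNG channel and express endogenous PDE4; plated 1000 cells/well, compounds up to 22.9 uM final. Membrane-potential dye fluorescence (ex 535/em 590) was read; parental cells received 10 uM forskolin + 100 uM RO 20-1724.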

Experiment [9] is described as follows: qHTS Assay for Lipid Storage Modulators (AID 1519; calls by dose curve). The conditions noted are these: Drosophila S3 cells, BODIPY lipid droplet/cell ratio, laser cytometry, cells loaded with oleic acid. The method in brief: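 Cells seeded at 5,000 per well were treated with compounds over a concentration series and loaded with oleic acid (400 uM, as added). Lipid droplet fluorescence (488 nm excitation, 500-530 nm channel) was read by laser-scanning cytometry and normalized to 20 uM Triacsin C.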

In experiment [10] the target is ATP-dependent 6-phosphofructokinase (Trypanosoma brucei brucei) (UniProt O15648). The experiment can be described thus: qHTS Assay to Find Inhibitors of T. brucei phosphofructokinase: hit validation (AID 492961). The method in brief: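 In this biochemical qHTS validation, titrated compounds were tested against 1.25 nM PFK with 0.1 mM ATP and 0.5 mM F6P. Percent activity came from controls lacking or containing enzyme.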

Experiment [11] concerns the target Ubiquitin carboxyl-terminal hydrolase 1 (Homo sapiens) (UniProt O94782). Put plainly: Inhibitors of USP1/UAF1: Pilot qHTS (AID 504865).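 Note: rhodamine fluorescence freed from ubiquitin-rhodamine substrate followed over time; top concentration of the series differs between compounds; % is set by controls: 0 for no effect and ±100 for the full control effect; nearly all actives have a fitted effect of over 35% in size.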 The method in brief: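 1nM USP1/UAF1 + cpd, 15 min RT; start w/ Ub-Rho 150nM final; kinetic FL 480/540 nm, 6 reads q60 s. Buffer 50mM HEPES pH 7.8, 0.5mM EDTA, 1mM TCEP, 0.01% Tween-20, 0.1 mg/ml BSA.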
The target in experiment [12] is Luciferin 4-monooxygenase (Photinus pyralis) (UniProt P08659). Put plainly: Biochemical firefly luciferase enzyme assay for NPC (AID 624030).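 Note: purified P. pyralis luciferase at 10 nM with luciferin and ATP substrate; 0% = DMSO and -100% = full luciferase inhibition by PTC124 control; nearly all actives have a fitted effect of over 70% in size.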 The method in brief: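 Direct inhibition of firefly luciferase enzyme (10 nM final, 50 mM Tris Acetate) assessed by luminescence within 5 minutes. Percent activity scaled between DMSO and PTC124 positive control, with concentration-effect curves classified by fit quality and response.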

A short description of experiment [13]: qHTS profiling for inhibitors of Plasmodium falciparum proliferation (AID 504749).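 Note: 0% = DMSO vehicle and full inhibition = artemisinin control; nearly all actives have a fitted effect of over 60% in size.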 The conditions noted are these: P. falciparum in erythrocytes, SYBR Green DNA, 72 h, at 12.8 µM (top of the series). The gist of the method: (§1)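 Infected RBCs, 0.3% parasitemia/2.5% Hct final; cpd 72 h, 37 C, 5% CO2; lysis buffer with saponin/triton/SYBR Green I, o/n RT dark; FI 485/535; norm. to artemisinin (0.29 uM) and DMSO.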

For another experiment, the system named is AS120. The description is as above. The conditions noted are these: P. falciparum in erythrocytes, SYBR Green DNA, 72 h; series mostly up to 28.7 µM. The gist of the method: as §1
For another experiment, the system named is CP238. The description is as above. The conditions noted are these: P. falciparum in erythrocytes, SYBR Green DNA, 72 h; series mostly up to 12.8 µM. The gist of the method:
as §1

The subject of a further experiment is FAB9. Described as above. The conditions noted are these: P. falciparum in erythrocytes, SYBR Green DNA, 72 h; series mostly up to 12.8 µM. The gist of the method: as §1
The mark [14] stands for this setting: measured here: cell count channel max response.
[15] abbreviates: measured here: lipid channel max response.

Where “and” joins values, the source holds several entries; their conditions need not be identical. Equal values may be shown once. Results filed as inconclusive are left out. Calls of active or inactive are those of the source. Unless noted, calls come from the whole dose curve; as a rule, active = well fitted curve in the direction sought with a large enough effect; inconclusive = small, poorly fitted or top-dose-only effect, or another doubt; inactive = no such curve, though single readings can be large; an effect the other way counts as inactive or inconclusive.

Chain of Glucocorticoid receptor (Homo sapiens) (P04150 whole entry, looked up, the tested form may be a part): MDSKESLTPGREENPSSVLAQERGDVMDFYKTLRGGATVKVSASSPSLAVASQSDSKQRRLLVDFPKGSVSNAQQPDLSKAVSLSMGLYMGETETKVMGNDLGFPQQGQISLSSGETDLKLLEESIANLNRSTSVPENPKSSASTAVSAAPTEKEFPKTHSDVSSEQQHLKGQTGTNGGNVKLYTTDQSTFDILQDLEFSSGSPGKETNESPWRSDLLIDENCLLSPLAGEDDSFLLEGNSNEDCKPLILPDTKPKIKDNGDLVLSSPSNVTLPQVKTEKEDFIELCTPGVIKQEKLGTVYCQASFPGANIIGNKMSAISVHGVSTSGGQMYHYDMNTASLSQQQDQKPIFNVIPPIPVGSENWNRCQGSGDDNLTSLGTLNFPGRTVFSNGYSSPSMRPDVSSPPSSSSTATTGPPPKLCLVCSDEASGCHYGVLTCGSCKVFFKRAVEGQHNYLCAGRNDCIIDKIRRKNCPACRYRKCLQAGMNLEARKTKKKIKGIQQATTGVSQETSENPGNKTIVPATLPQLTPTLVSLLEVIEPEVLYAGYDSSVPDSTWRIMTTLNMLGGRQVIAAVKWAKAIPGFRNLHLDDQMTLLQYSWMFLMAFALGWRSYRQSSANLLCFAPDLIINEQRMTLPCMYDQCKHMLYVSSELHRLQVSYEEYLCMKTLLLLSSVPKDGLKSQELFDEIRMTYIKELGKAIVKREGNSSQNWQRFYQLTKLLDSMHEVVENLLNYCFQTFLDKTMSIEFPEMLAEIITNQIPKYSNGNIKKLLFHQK
Chain of Ubiquitin carboxyl-terminal hydrolase 1 (Homo sapiens) (O94782 whole entry, looked up): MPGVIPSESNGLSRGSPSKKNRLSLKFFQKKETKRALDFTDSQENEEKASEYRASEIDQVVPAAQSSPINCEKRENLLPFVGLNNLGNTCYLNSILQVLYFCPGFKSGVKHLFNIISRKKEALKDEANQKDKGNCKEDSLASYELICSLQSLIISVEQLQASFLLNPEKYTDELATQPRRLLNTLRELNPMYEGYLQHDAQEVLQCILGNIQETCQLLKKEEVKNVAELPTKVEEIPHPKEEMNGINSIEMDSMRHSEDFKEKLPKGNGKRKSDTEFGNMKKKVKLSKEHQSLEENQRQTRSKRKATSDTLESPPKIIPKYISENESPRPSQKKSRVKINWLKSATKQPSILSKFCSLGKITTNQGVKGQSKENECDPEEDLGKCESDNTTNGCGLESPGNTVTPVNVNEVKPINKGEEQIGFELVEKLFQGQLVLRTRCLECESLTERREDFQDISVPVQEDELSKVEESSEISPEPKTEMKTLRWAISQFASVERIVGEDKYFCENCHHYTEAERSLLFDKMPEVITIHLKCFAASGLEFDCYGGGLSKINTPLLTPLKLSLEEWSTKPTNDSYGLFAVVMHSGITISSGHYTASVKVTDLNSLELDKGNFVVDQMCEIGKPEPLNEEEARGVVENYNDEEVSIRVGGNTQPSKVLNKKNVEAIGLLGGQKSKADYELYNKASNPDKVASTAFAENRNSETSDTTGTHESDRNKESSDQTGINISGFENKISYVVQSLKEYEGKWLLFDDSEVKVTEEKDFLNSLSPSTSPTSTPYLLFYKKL
Chain of 3',5'-cyclic-AMP phosphodiesterase 4B (Homo sapiens) (Q07343 whole entry, looked up): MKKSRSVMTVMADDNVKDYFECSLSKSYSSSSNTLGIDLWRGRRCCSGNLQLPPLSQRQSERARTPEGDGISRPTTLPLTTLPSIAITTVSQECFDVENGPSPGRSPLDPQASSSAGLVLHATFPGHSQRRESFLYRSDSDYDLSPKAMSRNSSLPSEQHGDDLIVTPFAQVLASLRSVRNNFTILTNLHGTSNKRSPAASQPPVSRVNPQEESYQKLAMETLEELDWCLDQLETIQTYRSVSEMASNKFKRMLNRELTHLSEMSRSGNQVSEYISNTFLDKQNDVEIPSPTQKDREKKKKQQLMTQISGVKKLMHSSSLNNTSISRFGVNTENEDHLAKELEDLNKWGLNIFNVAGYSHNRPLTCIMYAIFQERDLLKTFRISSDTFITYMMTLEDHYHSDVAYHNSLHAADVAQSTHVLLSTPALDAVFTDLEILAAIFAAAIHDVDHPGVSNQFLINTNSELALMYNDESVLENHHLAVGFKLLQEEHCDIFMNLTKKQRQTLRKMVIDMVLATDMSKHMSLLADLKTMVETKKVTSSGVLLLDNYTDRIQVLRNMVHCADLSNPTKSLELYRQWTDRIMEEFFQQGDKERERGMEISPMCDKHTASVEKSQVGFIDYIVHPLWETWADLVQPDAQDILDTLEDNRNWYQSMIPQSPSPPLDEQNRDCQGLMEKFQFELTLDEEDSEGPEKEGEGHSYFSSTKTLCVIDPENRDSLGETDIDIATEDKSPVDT
Chain of ATP-dependent 6-phosphofructokinase (Trypanosoma brucei brucei) (O15648 whole entry, looked up): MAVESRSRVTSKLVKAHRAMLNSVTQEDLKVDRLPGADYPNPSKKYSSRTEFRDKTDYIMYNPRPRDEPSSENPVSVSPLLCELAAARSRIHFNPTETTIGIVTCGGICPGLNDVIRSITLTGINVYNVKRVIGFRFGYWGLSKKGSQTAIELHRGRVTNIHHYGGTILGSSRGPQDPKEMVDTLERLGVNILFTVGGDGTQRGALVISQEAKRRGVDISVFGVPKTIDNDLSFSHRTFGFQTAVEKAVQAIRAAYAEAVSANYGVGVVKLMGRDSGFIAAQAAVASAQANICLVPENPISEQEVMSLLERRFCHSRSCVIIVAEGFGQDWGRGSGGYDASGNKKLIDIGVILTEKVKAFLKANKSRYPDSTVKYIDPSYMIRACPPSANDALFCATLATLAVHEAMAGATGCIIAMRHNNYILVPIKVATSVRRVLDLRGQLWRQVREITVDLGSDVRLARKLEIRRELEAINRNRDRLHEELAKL
Chain of Luciferin 4-monooxygenase (Photinus pyralis) (P08659 whole entry, looked up): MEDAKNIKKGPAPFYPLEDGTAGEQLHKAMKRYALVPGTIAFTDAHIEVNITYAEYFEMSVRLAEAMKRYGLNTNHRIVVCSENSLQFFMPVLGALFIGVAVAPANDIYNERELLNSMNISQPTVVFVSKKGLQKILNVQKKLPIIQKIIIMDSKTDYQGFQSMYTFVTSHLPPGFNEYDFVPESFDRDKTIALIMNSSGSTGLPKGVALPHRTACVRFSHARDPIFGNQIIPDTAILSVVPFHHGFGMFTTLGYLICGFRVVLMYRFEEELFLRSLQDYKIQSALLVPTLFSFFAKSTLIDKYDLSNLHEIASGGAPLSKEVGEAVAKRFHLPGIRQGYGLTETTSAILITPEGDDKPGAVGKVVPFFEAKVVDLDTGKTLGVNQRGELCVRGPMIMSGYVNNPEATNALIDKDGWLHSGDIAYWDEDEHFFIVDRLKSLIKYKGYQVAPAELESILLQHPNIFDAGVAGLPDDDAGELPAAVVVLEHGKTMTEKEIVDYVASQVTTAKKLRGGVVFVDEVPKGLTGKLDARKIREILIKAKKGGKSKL
Chain of Cytochrome P450 1A2 (Homo sapiens) (P05177 whole entry, looked up): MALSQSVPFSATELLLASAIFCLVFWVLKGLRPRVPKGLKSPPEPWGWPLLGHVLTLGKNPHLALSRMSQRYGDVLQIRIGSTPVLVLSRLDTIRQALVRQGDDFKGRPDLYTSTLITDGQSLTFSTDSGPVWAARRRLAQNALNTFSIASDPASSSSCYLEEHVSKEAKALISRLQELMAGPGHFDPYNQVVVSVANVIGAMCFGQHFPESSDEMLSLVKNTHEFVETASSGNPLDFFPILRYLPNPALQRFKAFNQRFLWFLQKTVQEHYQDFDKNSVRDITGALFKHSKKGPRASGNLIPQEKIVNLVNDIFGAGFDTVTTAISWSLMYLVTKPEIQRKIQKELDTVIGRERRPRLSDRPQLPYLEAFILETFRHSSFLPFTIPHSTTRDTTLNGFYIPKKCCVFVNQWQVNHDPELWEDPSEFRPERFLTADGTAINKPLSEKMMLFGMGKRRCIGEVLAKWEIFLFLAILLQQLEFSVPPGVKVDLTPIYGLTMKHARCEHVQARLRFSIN

For the compound `CC(=O)N(CC(O)CN(C(C)=O)c1c(I)c(C(=O)NC[C@@H](O)CO)c(I)c(C(=O)NC[C@@H](O)CO)c1I)c1c(I)c(C(=O)NC[C@@H](O)CO)c(I)c(C(=O)NC[C@@H](O)CO)c1I`, the activity change, negative = inhibition was 2.7% [at 17.2 µM] (inactive) in [1], -2.76% [at 17.2 µM] (inactive) in experiment [3] and 0.967% (inactive) in experiment [9] (at 25.7 µM (top of the series)). Further, the Potency entry (in experiment [2]; in experiment [7]; in [8]; in experiment [11]; in the experiment on AS120; with CP238) was “inactive” throughout. The Potency entry in the experiment on FAB9 is “inactive”. The activity, negative = inhibition in experiment [4] is 4.45% [at 17.2 µM] (inactive); in experiment [13] (parasite line A), 5.56% (inactive); in [13] (parasite line B) it was 6.47% (inactive). Moreover, the Potency in experiment [5] and in experiment [6] was > 20.6 µM (inactive) each time. The max response in experiment [9] (setting [14]) was -17.3%; in [9] (setting [15]), -18.3%. For the same compound, the outcome in [10] and in experiment [12] was inactive.

Take `CC(C)(O/N=C(\C(=O)N[C@@H]1C(=O)N2C(C(=O)[O-])=C(C[n+]3ccccc3)CS[C@@H]12)c1csc(N)n1)C(=O)O`: the activity change, negative = inhibition in [1] was 8.59% [at 17.2 µM] (inactive); in experiment [3], 7.85% [at 17.2 µM] (inactive); in experiment [9] (at 25.7 µM (top of the series)), 0.159% (inactive). Also, the Potency result (in experiment [2]; in [7]; in [8]; in [11]; in the experiment on AS120; in the experiment with CP238) was “inactive” each time. For the same compound, the Potency entry in the experiment on FAB9 was “inactive”. Moreover, the activity, negative = inhibition was 7.45% [at 17.2 µM] (inactive) in experiment [4], 2.04% (inactive) in experiment [13] (parasite line A) and -2.21% (inactive) in experiment [13] (parasite line B). Also, the Potency in experiment [5] and in [6] was > 20.6 µM (inactive) each time. Further, the max response in [9] (setting [14]) was -1.74%; in experiment [9] (setting [15]), -1.95%. Also, the outcome in experiment [10] and in experiment [12] was inactive.

Regarding `CC(CCC(=O)O)C1CCC2C3C(O)C[C@@H]4CC(O)CC[C@@]4(C)C3CC[C@@]12C` (some centres not stated), the activity change, negative = inhibition in experiment [9] (at 57.5 µM (top of the series)) was 1.17% (inactive) and 5.02% (inactive). The max response was 13% and 15.4% in experiment [9] (setting [14]); 15% and 25.1% in experiment [9] (setting [15]). For the same compound, the Potency result in [11] was “inactive”.

The values above are taken from PubChem BioAssay (NCATS).
